Structures are written as SMILES. Values without a mark were called inactive. A call without a number means that no potency is given here. The source made the active and inactive calls. The call rests on the fitted dose curve; in most records, active means well fitted curve in the direction sought with a large enough effect in the repeat runs; inconclusive means weak or mixed curves; inactive means flat fitted curve, though single readings scatter.

This experiment is described as follows: qHTS assay to test for compound auto fluorescence at 590 nm (red) in HEK293 cells (AID 720679). Conditions: red autofluorescence 540/590 nm; series mostly up to 91.3 µM. In a few lines: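 Red channel, Ex/Em 540/590nm; signal expressed as equivalency to Rose Bengal sodium. HEK293, 2,000 cells/well, 10% dialyzed FBS; 23 nL compound pinned after 4-5 hr attachment; overnight 37C/5% CO2 before reading.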
A general note: Quantitative high-throughput screening tests each substance at several concentrations.
With `CC(=O)c1ccc2c(c1)N(CCCN(C)C)c1ccccc1S2`, the fluorescence, % of fluorescent control was 0.0215% [at 18.6 µM]. As for `O=C1c2ccccc2S(=O)(=O)N1CCCCN1CCN(c2ncccn2)CC1`, the Potency entry was “inactive”. In the case of `CN(C)c1ccc(C(c2ccccc2)c2ccc(N(C)C)cc2)cc1`, the Potency entry was “inactive”.

As for `Cc1oc2c(NC(=O)c3c(Cl)cccc3Cl)cccc2c1C(C)(C)O`, the Potency entry is “inactive”.

On to `O=S(c1cc(Cl)cc(Cl)c1O)c1cc(Cl)cc(Cl)c1O`, for which the Potency result is “inactive”. Still for that read-out and setting: the same measure for `C=CC1CC2C=CC1C2` (configuration not stated): “inactive”; for `ClCCOCCOCCCl`: “inactive”; for `OCc1cc(C(O)CNCCCCCCOCCCCc2ccccc2)ccc1O` (configuration not stated): “inactive”. Regarding `CC(C)OC(=O)C(C)N(C(=O)c1ccccc1)c1ccc(F)c(Cl)c1` (configuration not stated), the Potency result is “inactive”. Same read-out and setting: the result for `Nc1cccc([N+](=O)[O-])c1` reads “inactive”. Turning to `CC1(c2ccccc2)OC(C(=O)O)=CC1=O` (configuration not stated), the Potency result is “inactive”. For the compound `O=C(NCCO[N+](=O)[O-])c1cccnc1`, the Potency result was “inactive”. For the compound `O=CC1CC=CCC1` (configuration not stated), the Potency entry was “inactive”. As for `CCCCCC[C@@H](O)C/C=C\CCCCCCCC(=O)OC`, the Potency result was “inactive”. On the same count and under the same terms, the same measure for `CCCCC(CC)COC(=O)CCCCCCCCC(=O)OCC(CC)CCCC` (configuration not stated): “inactive”. The same measure, in the same setting: the same measure for `O=C(O)c1ccco1`: “inactive”; for `C=CCOC(=O)CCC1CCCCC1`: “inactive”. With `O=C(O)CNCC(=O)O`, the fluorescence, % of fluorescent control was -0.0175% [at 3.72 µM]. Consider `CNCCCN1c2ccccc2CCc2ccccc21`, for which the fluorescence, % of fluorescent control is 0.0732% [at 18.6 µM].

In the case of `CC(=O)NO`, the Potency result is “inactive”.

On to `Nc1ccccc1S(=O)(=O)c1ccccc1`, for which the Potency result is “inactive”. Same read-out and setting: the same measure for `NCc1ccccc1Sc1ccccc1CO`: “inactive”. Regarding `CCOCC(O)COc1ccc(NC(=O)CC[S+](C)C)cc1` (configuration not stated), the Potency result was “inactive”.

Regarding `NCC(=O)CCC(=O)O`, the Potency result is “inactive”. On the same count and under the same terms, the same measure for `C[N+](C)(C)CCOC(=O)CCC(=O)OCC[N+](C)(C)C`: “inactive”; for `NC(=O)C(c1ccccc1)(c1ccccc1)[C@@H]1CCN(CCc2ccc3c(c2)CCO3)C1`: “inactive”.

As to `C=C(C)C(=O)OCCOCC`, the Potency result is “inactive”. Regarding `Cn1c(=O)cc(Oc2ccc(F)cc2F)c2cnc(NCC(C)(C)O)nc21`, the Potency entry was “inactive”. For the compound `C/C(=C(\CCOP(=O)(O)O)SC(=O)c1ccccc1)N(C=O)Cc1cnc(C)nc1N`, the fluorescence, % of fluorescent control is 0.166% [at 18.6 µM]. In the case of `c1ccc(C(O[C@H]2CCCN(CCc3ccc4c(c3)OCO4)C2)c2ccccc2)cc1`, the Potency entry is “inactive”.

On to `COc1ccc(C(=O)N2CCN(CC(=O)N3CCOCC3)CC2)cc1`, for which the Potency result is “inactive”. Turning to `C/C=C/C(=O)CC`, the fluorescence, % of fluorescent control was -0.535% [at 18.6 µM]. In the case of `COc1ccc(S(=O)(=O)N2C(=O)[C@@](c3ccccc3OC)(N3C[C@H](O)C[C@H]3C(=O)N(C)C)c3cc(Cl)ccc32)c(OC)c1`, the Potency entry was “inactive”. Still for that read-out and setting: the result for `C#CCN(C)CCCOc1ccc(Cl)cc1Cl` reads “inactive”; that for `CCCCC(CC)COC(=O)COc1ccc(Cl)cc1Cl` (configuration not stated), “inactive”; that for `CC(=O)OC[C@H]1O[C@@H](n2ncc(=O)[nH]c2=O)[C@H](OC(C)=O)[C@@H]1OC(C)=O`, “inactive”. On to `COc1cc(C(=O)OCCCN2CCCN(CCCOC(=O)c3cc(OC)c(OC)c(OC)c3)CC2)cc(OC)c1OC`, for which the Potency result was “inactive”.

The record behind these values is PubChem BioAssay (Tox21).
